Several values for one entry are separate records, joined by “and”; a condition that tells them apart may be missing. Identical values can stand only once. Records with an inconclusive call do not appear. Where a structure was tested more than once in an assay, its records may differ in their call. Activity calls are given as the source filed them. Unless noted, the limit is not given here; nearly all actives have AC50 up to about 26 µM.
Experiments:
[1] = viability loss in pontine glioma line – cell-based, SU-DIPG-XVII, MIPE5.0, CellTiter-Glo, qHTS, dose response (AID 1347060); details: CellTiter-Glo ATP luminescence;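 as to AC50: cells exposed to compound for 48 hours before viability readout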
[2] = viability loss in pontine glioma line – cell-based, SU-DIPG-XIII, MIPE4.0, CellTiter-Glo, qHTS, dose response (AID 1347061; cut-off not given, nearly all actives have AC50 up to about 37 µM;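 also: cells exposed to compound for 48 hours before readout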); details: CellTiter-Glo ATP luminescence
[3] = viability loss in pontine glioma line – cell-based, JHH-DIPG-1, MIPE4.0, CellTiter-Glo, qHTS, dose response (AID 1347062; cut-off not given, nearly all actives have AC50 up to about 27 µM;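 as to AC50: cells exposed to compound for two days before readout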); details: JHH-DIPG-1 viability, CellTiter-Glo ATP luminescence
[4] = viability loss in pontine glioma line – cell-based, SU-DIPG-IV, MIPE4.0, CellTiter-Glo, qHTS, dose response (AID 1347063; cut-off not given, nearly all actives have AC50 up to about 30 µM;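 also: compound exposure lasted 48 hours before the viability readout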); details: CellTiter-Glo ATP luminescence
[5] = viability loss in pontine glioma line – cell-based, SU-DIPG-XIII, MIPE5.0, CellTiter-Glo, qHTS, dose response (AID 1347064; cut-off not given, nearly all actives have AC50 up to about 23 µM;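 as to AC50: cells exposed to compound for 48 hours before the viability read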); details: CellTiter-Glo ATP luminescence
[6] = viability loss in pontine glioma line – cell-based, SU-DIPG-XXV, MIPE5.0, CellTiter-Glo, qHTS, dose response (AID 1347065); details: CellTiter-Glo ATP luminescence;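 also: cells exposed to compound for 48 hours before ATP readout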
[7] = JHH-DIPG-1 glioma cell viability, MIPE5.0 library, CellTiter-Glo luminescence, qHTS (AID 1347067); details: JHH-DIPG-1 glioma viability, CellTiter-Glo ATP luminescence;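 also: cells exposed to compound for 48 hours before readout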
[8] = growth inhibition of DIPG cells – cell-based, MIPE5.0 library, qHTS (AID 1347068; cut-off not given, nearly all actives have IC50 up to about 30 µM;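 as to IC50: cells exposed to compound for 48 hours before viability readout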); details: SU-DIPG-XXV viability
[9] = viability loss with induced miR-34 in A549 – imaging, A549 dox-inducible miR-34, nuclei and caspase counts, primary screen (AID 1347080;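 active = compounds whose cell count with miR-34 switched on is under 0.7 times the count with it off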); details: A549 miR-34 inducible, Hoechst nuclei count, 48 h
[10] = MELAS cybrid and Rieske KO viability enhancers – cell-based, MELAS cybrids, Rieske KO mouse fibroblasts, CellTiter-Glo, primary screen (AID 1508586;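 active = mean z-score across replicates of 1.96 or higher in either the MELAS or the Rieske mutant cell line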;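 also: z relative to plate mean and SD of compound and empty wells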); details: low glucose
[11] = growth inhibition of DIPG cells – cell-based, MIPE4.0 library, CellTiter-Glo luminescence, qHTS (AID 1347066; cut-off not given, nearly all actives have AC50 up to about 30 µM;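 also: cells exposed to compound for 48 hours before readout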); details: SU-DIPG-VI viability, CellTiter-Glo ATP luminescence
[12] = compounds altering HSF1 focus formation in cells – imaging, Selleck Cancer Library (AID 1347162; in the data active = plate-normalised HSF1 focus index below about 0.46); details: human cells, HSF1 nuclear foci imaging, at 10 µM; SSMD: measured here: HSF1 foci SSMD mean; cell count: measured here: cell number; plate-normalised HSF1 focus index: stronger effect = lower value
[13] = drug combination growth inhibition, ovarian cancer – cell-based, oncology-focused library, rucaparib conditional, profiling panel (AID 1508598;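 active = normalized viability below 100% at a tested concentration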); details: patient-derived ovarian cancer cells, CellTiter-Glo viability, 144 h, stronger effect = lower value
[14] = stronger effect = lower value, cell number ratio, induced over uninduced
[15] = measured here: relative caspase fold change +Dox/-Dox
[16] = measured here: total cells with miR-34 induction, stronger effect = lower value
[17] = measured here: total cells without miR-34 induction
[18] = MELAS cybrid survival, CellTiter-Glo 48 h, stronger effect = higher value
[19] = Rieske KO mouse fibroblast survival, CellTiter-Glo 72 h

**Q.** For CC(C)c1cc(C(=O)N2Cc3ccc(CN4CCN(C)CC4)cc3C2)c(O)cc1O, which AC50 [1] is on record?
**A.** 0.468 µM (active)

**Q.** What about the AC50 [2] of the same compound?
**A.** 1.18 µM (active)

**Q.** And the AC50 [3]?
**A.** 0.296 µM (active)

**Q.** And the AC50 [4]?
**A.** 0.526 µM (active)

**Q.** And the AC50 [5]?
**A.** 0.742 µM (active)

**Q.** And the AC50 [6]?
**A.** 0.525 µM (active)

**Q.** And the AC50 [7]?
**A.** 0.661 µM (active)

**Q.** And the IC50 [8]?
**A.** 1.48 µM (active)

**Q.** And the fold change [9, 14]?
**A.** 0.888 (inactive)

**Q.** What about the fold change [9, 15] of the same compound?
**A.** 0.921

**Q.** What about the cell count [9, 16] of the same compound?
**A.** 1780

**Q.** What about the cell count [9, 17] of the same compound?
**A.** 2010

**Q.** And the z-score [10, 18]?
**A.** 2.68 (active)

**Q.** And the z-score [10, 19]?
**A.** -0.499

**Q.** Which AC50 [1] does the source give for CC(C)n1nc(-c2cc3cc(O)ccc3[nH]2)c2c(N)ncnc21 here?
**A.** 2.63 µM (active)

**Q.** And the AC50 [2]?
**A.** 18.7 µM (active)

**Q.** And the AC50 [3]?
**A.** 9.35 µM (active)

**Q.** And the AC50 [4]?
**A.** 0.148 µM (active)

**Q.** And the AC50 [5]?
**A.** 1.66 µM (active)

**Q.** What about the AC50 [6] of the same compound?
**A.** 0.742 µM (active)

**Q.** What about the AC50 [11] of the same compound?
**A.** 20.9 µM (active)

**Q.** What about the AC50 [7] of the same compound?
**A.** 2.63 µM (active)

**Q.** And the fold change [9, 14]?
**A.** 0.892 (inactive)

**Q.** And the fold change [9, 15]?
**A.** 1.11

**Q.** And the cell count [9, 16]?
**A.** 1620

**Q.** What about the cell count [9, 17] of the same compound?
**A.** 1820

**Q.** What about the z-score [10, 18] of the same compound?
**A.** 5.6 (active)

**Q.** What about the z-score [10, 19] of the same compound?
**A.** -2.66

**Q.** What does the source list for Nc1ncnc2ccccc12?
**A.** outcome [1]: inactive; outcome [2]: inactive; outcome [3]: inactive; outcome [4]: inactive; outcome [5]: inactive; outcome [6]: inactive; outcome [7]: inactive; outcome [8]: inactive

**Q.** With COc1ccc(C2(C#N)CCC(C(=O)O)CC2)cc1OC1CCCC1 (centres undefined) as the compound, how does the outcome [1] read?
**A.** inactive

**Q.** And the outcome [2]?
**A.** inactive

**Q.** What about the outcome [3] of the same compound?
**A.** inactive

**Q.** And the outcome [4]?
**A.** inactive

**Q.** What about the outcome [5] of the same compound?
**A.** inactive

**Q.** And the outcome [6]?
**A.** inactive

**Q.** What about the outcome [11] of the same compound?
**A.** inactive

**Q.** What about the fold change [9, 14] of the same compound?
**A.** 0.931 (inactive)

**Q.** What about the fold change [9, 15] of the same compound?
**A.** 0.847

**Q.** What about the cell count [9, 16] of the same compound?
**A.** 7550

**Q.** What about the cell count [9, 17] of the same compound?
**A.** 8110

**Q.** What about the z-score [10, 18] of the same compound?
**A.** -0.364 (inactive)

**Q.** What about the z-score [10, 19] of the same compound?
**A.** 0.0886

**Q.** With CN1CCN(c2ccc3nc(-c4c(N)c5c(F)cccc5[nH]c4=O)[nH]c3c2)CC1 as the compound, how does the AC50 [1] read?
**A.** 0.525 µM (active)

**Q.** What about the AC50 [2] of the same compound?
**A.** 2.96 µM (active)

**Q.** And the AC50 [3]?
**A.** 26.4 µM (active)

**Q.** What about the AC50 [4] of the same compound?
**A.** 23.5 µM (active)

**Q.** And the AC50 [5]?
**A.** 1.05 µM (active)

**Q.** What about the AC50 [6] of the same compound?
**A.** 0.468 µM (active)

**Q.** What about the AC50 [11] of the same compound?
**A.** 20.9 µM (active)

**Q.** And the AC50 [7]?
**A.** 11.8 µM (active)

**Q.** What about the fold change [9, 14] of the same compound?
**A.** 1.57 (inactive) and 1.08 (inactive)

**Q.** What about the fold change [9, 15] of the same compound?
**A.** 0.308 and 0.757

**Q.** What about the cell count [9, 16] of the same compound?
**A.** 744 and 794

**Q.** And the cell count [9, 17]?
**A.** 472 and 732

**Q.** What about the SSMD [12] of the same compound?
**A.** -9.43

**Q.** What about the cell count [12] of the same compound?
**A.** 5510

**Q.** What about the plate-normalised HSF1 focus index [12] of the same compound?
**A.** 0.516 (inactive)

**Q.** What about the z-score [10, 18] of the same compound?
**A.** 3.68 (active) and -0.215 (inactive)

**Q.** And the z-score [10, 19]?
**A.** -0.494 and -0.354

**Q.** And the viability ([13]; at 0.000305 µM, OCI-C5x cells, with rucaparib 10 µM, 100% = cells with rucaparib alone)?
**A.** 112% (inactive)

**Q.** And the viability ([13]; at 0.000305 µM, OCI-C5x cells, without rucaparib)?
**A.** 107% (inactive)

**Q.** What about the viability ([13]; at 0.000305 µM, OCI-P5x cells, with rucaparib 20 µM, 100% = cells with rucaparib alone) of the same compound?
**A.** 123% (inactive)

**Q.** What about the viability ([13]; at 0.000305 µM, OCI-P5x cells, without rucaparib) of the same compound?
**A.** 105% (inactive)

**Q.** And the viability ([13]; at 0.00122 µM, OCI-C5x cells, with rucaparib 10 µM, 100% = cells with rucaparib alone)?
**A.** 111% (inactive)

**Q.** What about the viability ([13]; at 0.00122 µM, OCI-C5x cells, without rucaparib) of the same compound?
**A.** 104% (inactive)

**Q.** And the viability ([13]; at 0.00122 µM, OCI-P5x cells, with rucaparib 20 µM, 100% = cells with rucaparib alone)?
**A.** 118% (inactive)

**Q.** What about the viability ([13]; at 0.00122 µM, OCI-P5x cells, without rucaparib) of the same compound?
**A.** 107% (inactive)

**Q.** And the viability ([13]; at 0.00488 µM, OCI-C5x cells, with rucaparib 10 µM, 100% = cells with rucaparib alone)?
**A.** 121% (inactive)

**Q.** And the viability ([13]; at 0.00488 µM, OCI-C5x cells, without rucaparib)?
**A.** 115% (inactive)

**Q.** And the viability ([13]; at 0.00488 µM, OCI-P5x cells, with rucaparib 20 µM, 100% = cells with rucaparib alone)?
**A.** 136% (inactive)

**Q.** And the viability ([13]; at 0.00488 µM, OCI-P5x cells, without rucaparib)?
**A.** 109% (inactive)

**Q.** And the viability ([13]; at 0.0195 µM, OCI-C5x cells, with rucaparib 10 µM, 100% = cells with rucaparib alone)?
**A.** 104% (inactive)

Source: PubChem BioAssay
